Assay results published in PubChem BioAssay (NCI).
Compounds without any hit were thinned out: in the full panel of roughly 83,000, 20% have a hit.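 Compound tested at a single concentration for 48 hours in 96-well plates; a percent growth value below 10 was scored as active.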 A number with no mark means an inactive call. Activity calls are given as the source filed them.

How the values were obtained:
Assay in all cases: NCI-60 one-dose screen, 48 h (100 = growth as untreated, 0 = no growth, -100 = all killed)
SK-MEL-2 melanoma = settings: 10 µM unless noted
EKVX NSCLC = settings: 10 µM unless noted
SN12C renal = settings: 10 µM unless noted
UO-31 renal = settings: 10 µM unless noted
TK-10 renal = settings: 10 µM unless noted
ACHN renal = settings: 10 µM unless noted
CAKI-1 renal = settings: 10 µM unless noted
A498 renal = settings: 10 µM unless noted
MOLT-4 leukemia = settings: 10 µM unless noted
SR leukemia = settings: 10 µM unless noted
RPMI-8226 leukemia = settings: 10 µM
OVCAR-8 ovarian = settings: 10 µM unless noted
OVCAR-5 ovarian = settings: 10 µM unless noted
OVCAR-4 ovarian = settings: 10 µM unless noted
SK-OV-3 ovarian = settings: 10 µM
IGROV1 ovarian = settings: 10 µM unless noted
OVCAR-3 ovarian = settings: 10 µM unless noted
HS 578T breast = settings: 10 µM unless noted
NCI/ADR-RES ovarian = settings: 10 µM unless noted
CCRF-CEM leukemia = settings: 10 µM unless noted

Row | Structure (SMILES) | growth (SK-MEL-2 melanoma) | growth (EKVX NSCLC) | growth (SN12C renal) | growth (UO-31 renal) | growth (TK-10 renal) | growth (ACHN renal) | growth (CAKI-1 renal) | growth (A498 renal) | growth (MOLT-4 leukemia) | growth (SR leukemia) | growth (RPMI-8226 leukemia) | growth (OVCAR-8 ovarian) | growth (OVCAR-5 ovarian) | growth (OVCAR-4 ovarian) | growth (SK-OV-3 ovarian) | growth (IGROV1 ovarian) | growth (OVCAR-3 ovarian) | growth (HS 578T breast) | growth (NCI/ADR-RES ovarian) | growth (CCRF-CEM leukemia)
1 | CC1SC(c2cccc(Oc3ccccc3)c2)N(CCc2cccs2)C1=O (stereo not given) | -75.7% (active) | -24.1% (active) | -86.3% (active) | -17.7% (active) | -16.2% (active) | -12.8% (active) | -37.4% (active) | -56.6% (active) | -2.19% (active) | -2.19% (active) | -13.5% (active) | 0% (active) | -13.9% (active) | 8.45% (active) | -8.94% (active) | -23.6% (active) | -98.1% (active) | -44.8% (active) | -28% (active) | –
2 | CCCCCCCC/C=C\CCCCCCCCOc1cccc(CC(=O)NCC[N+](C)(C)C)c1 | 106% | 92.6% | 69.7% | 92.6% | 68.6% | 93.4% | 71.2% | – | 92.9% | 59% | 61.9% | 85.9% | 51.8% | 88.6% | – | 3.34% (active) | 99.4% | 78.4% | 103% | 78%
3 | FC(F)(F)c1ccc2c(c1)n1cnnc1c1nncn21 | 112% | 94.4% | 106% | 87.6% | 100% | 112% | 97% | 94.7% | 96.4% | 84.1% | 95.2% | – | 110% | 111% | 109% | 119% | 117% | – | 113% | –
4 | Nc1cc(Br)c(-c2nnc(CCC(=O)c3nc4ccccc4[nH]3)o2)c(Br)c1 | 34.3% | 95.6% | 95.4% | 47.4% | 101% | 102% | 90.5% | 71.7% | 68.2% | 18.5% | 79.6% | 95.2% | 97.2% | 82.4% | 81.8% | 76.8% | 49.1% | 99.6% | 89.6% | –
5 | O=C(CCc1nnc2sc(/C=C\c3ccccc3)nn12)c1nc2ccccc2[nH]1 | 98.1% | 88.6% | 91.9% | 70.4% | 113% | 99.5% | 93.4% | 65.2% | 62.8% | 63.5% | 72% | 92.7% | 116% | – | 97.2% | 96% | 115% | 83.1% | 89.5% | –
6 | CCCCOC(=O)C1OC(Oc2ccc3c(C)cc(=O)oc3c2)[C@@H](OC(C)=O)C(OC(C)=O)C1OC(C)=O (stereo not given in full) | 103% | 89.5% | 99.6% | 87.1% | 99.2% | 101% | 94.1% | – | 107% | 88.1% | 97.9% | 104% | 97.8% | 101% | – | 101% | 108% | 101% | 99.9% | 94.1%
7 | O=C(N/N=C/c1ccc(F)cc1)c1[nH]c2ccc(I)cc2c1-c1ccccc1 | 71.9% | 5.92% (active) | 32.6% | 46% | 65.2% | 36% | 5.08% (active) | 39.1% | – | 114% | – | 45.5% | – | 37.2% | -1.53% (active) | 23.8% | 5.48% (active) | 51.8% | – | 39.2%
8 | CCCCC(O)Cn1ncc(C(=O)OCC)c1NC(=O)NCc1ccccc1C(F)(F)F (stereo not given) | 104% | 101% | 99.7% | 82.6% | 96.3% | 97.4% | 84.2% | – | 93.9% | 87.9% | 88.6% | 98.7% | 105% | 85% | – | 99% | 108% | 106% | 98.7% | 104%
9 | COc1ccc(/C=C2\Oc3cc(C)c(Cl)cc3C2=O)cc1OC | 109% | 94% | 95% | 89.5% | 112% | 97.9% | 87.2% | – | 91% | 73.2% | 89.9% | 102% | 98.3% | 82.3% | – | 103% | 108% | 109% | – | 87.4%
10 | CCCCCCCC/C=C\CCCCCCCCOc1cccc(CC(=O)NCC[N+]2(C)CCCC2)c1 | 107% | 89.4% | 53% | 94.1% | 84.7% | 99% | 78.1% | – | 80.3% | 43.1% | 77.3% | 85.5% | 53.8% | 77.1% | – | -15.7% (active) | 96.2% | 77.5% | 108% | 51.6%
11 | CN1CCN(C)c2cncc(Br)c2C1=O | 118% | -82.7% (active) | 101% | 79.5% | 126% | 108% | -89.3% (active) | 85% | 98.5% | 84.1% | 93.8% | 102% | 104% | 115% | 101% | 108% | 109% | – | 98.3% | –
12 | CCC(C)[C@H]1O[C@]2(CC[C@@H]1C)C[C@@H]1C[C@@H](C/C=C(\C)[C@@H](OC3C[C@H](OC)C(O[C@H]4C[C@H](OC)[C@@H](O)[C@H](C)O4)[C@H](C)O3)[C@@H](C)/C=C/C=C3\CO[C@@H]4[C@H](O)C(C)=C[C@@H](C(=O)O1)[C@]34O)O2 (stereo not given in full) | -9.26% (active) | 4.67% (active) | 14.6% | 9.45% (active) | 30.2% | -66.3% (active) | -15.1% (active) | -23.7% (active) | – | – | – | 42.4% | 24.4% | – | 50.8% | 27.3% | -26.5% (active) | 26% | – | 25.9%
13 | CCCCc1ccc(NC(=O)C(F)(F)F)cc1 | 99% | 120% | 98.3% | 83.8% | 95.4% | 102% | 105% | 84.1% | 74.9% | 86.4% | 91.4% | 95.1% | 99.6% | 114% | 109% | 113% | 106% | – | 103% | –
14 | COc1cc(/C=C/c2cc(/C=C/c3ccc(O)c(OC)c3)n(-c3ccccc3)n2)ccc1O | -48.1% (active) | -38.8% (active) | -3.11% (active) | -44.6% (active) | 6.18% (active) | 2.77% (active) | -60.4% (active) | -25.2% (active) | – | – | -33.6% (active) | -13.1% (active) | -7.74% (active) | 4.49% (active) | -53.1% (active) | -21.2% (active) | -46.9% (active) | -13% (active) | 3.18% (active) | -5.12% (active)
15 | Cc1ccc(N(CSc2ccc(Cl)cc2)CSc2ccc(Cl)cc2)cc1 | 86.2% | 17.4% | 30.3% | 22.1% | 92.2% | 66.6% | 28.8% | -22.4% (active) | – | 11.2% | 6.09% (active) | 66.9% | 79.1% | – | – | -10.3% (active) | 48.3% | 45% | 31.5% | -7.51% (active)
16 | CCOc1ccc(-c2cnnn2-c2nonc2-n2cccc2)cc1 | 18.3% | 60.9% | 40.1% | 29.8% | 45.3% | 47.3% | 46.4% | 18.7% | 8.83% (active) | 1.35% (active) | 12.5% | 25.9% | 41.1% | 39.6% | -1.75% (active) | 36.5% | -37.1% (active) | – | -5.39% (active) | –
17 | O=C(NC1CC1)c1cc2n(n1)CC(c1ccccc1)N2 (stereo not given) | 99.9% | 83.7% | 102% | 95.8% | 102% | 106% | 91.4% | – | 109% | 104% | 112% | 105% | 95.9% | 104% | – | 100% | 112% | 83.8% | 104% | 108%
